Results on 38 compounds are retold here after ChEMBL document CHEMBL3433997, “St. Jude Leishmania screening dataset” (2016).

Holding throughout (type): functional
Assay [1] addresses Solute carrier family 2, facilitated glucose transporter member 1 (Homo sapiens) (UniProt P11166). Nature of the assay: ST_JUDE_LEISH: Cytotoxicity at 2uM final concentration against transgenic Leishmania Mexicana promastigotes LmGLUT1 that are glucose transport deficient and complemented with the human glucose transporter GLUT1. Activity is measured by DNA content using SYBR green in vitro.

Assay [2] addresses Hexose transporter 1 (Plasmodium falciparum) (UniProt O97467). Briefly: ST_JUDE_LEISH: Cytotoxicity at 2uM final concentration against transgenic Leishmania Mexicana promastigotes LmPfHT that are glucose transport deficient and complemented with the Plasmodium falciparum hexose transporter. Activity is measured by DNA content using SYBR green in vitro.
Assay [3] has as its target Glucose transporter (Leishmania mexicana) (UniProt O61059). Nature of the assay: ST_JUDE_LEISH: Cytotoxicity at 2uM final concentration against transgenic Leishmania Mexicana promastigotes LmGT2 that are glucose transport deficient and complemented with the L. Mexicana glucose transporter 2. Activity is measured by DNA content using SYBR green in vitro.

Usually inhibition stands for the relative decrease from the control value, in per cent.

Solute carrier family 2, facilitated glucose transporter member 1 (Homo sapiens), sequence (P11166 whole entry): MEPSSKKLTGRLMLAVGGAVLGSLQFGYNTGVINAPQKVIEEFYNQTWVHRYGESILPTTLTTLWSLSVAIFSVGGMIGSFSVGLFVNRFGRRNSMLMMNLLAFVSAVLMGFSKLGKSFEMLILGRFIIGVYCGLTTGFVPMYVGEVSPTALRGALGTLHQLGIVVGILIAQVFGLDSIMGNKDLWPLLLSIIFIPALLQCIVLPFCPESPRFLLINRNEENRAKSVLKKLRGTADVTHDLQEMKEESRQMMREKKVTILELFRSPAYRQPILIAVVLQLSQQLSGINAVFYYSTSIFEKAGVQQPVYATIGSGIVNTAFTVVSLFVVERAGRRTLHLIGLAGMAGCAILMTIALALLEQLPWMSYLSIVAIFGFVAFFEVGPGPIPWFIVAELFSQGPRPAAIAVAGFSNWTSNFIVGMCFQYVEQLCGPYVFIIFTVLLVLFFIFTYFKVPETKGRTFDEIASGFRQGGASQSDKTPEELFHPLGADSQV

As for `CCCCN(C)CC#Cc1ccc2[nH]c(C)c(Cl)c(=O)c2c1`, the inhibition stood at 3.48% in assay [1], 3.22% in assay [2] and 2.37% in assay [3].

Take `CN(C)Cc1ccc(-c2ccc3ccnc(N)c3c2)cc1`: the figures for the inhibition in assay [1], in assay [2] and in assay [3] were 3.2%, 4.43% and 1.95%, respectively.

On to `COC(=O)c1ccc2nc(-c3ccc(/C=C/C(=O)NCc4ccc(Cl)c(Cl)c4)cc3)[nH]c2c1`, for which the values for the inhibition in assay [1], in assay [2] and in assay [3] were 3.11%, 0.43% and 4.71%, respectively.

With `CCCCN1CC[C@@H](CCC(O)c2cc(OCCC)nc3ccc(OC)cc23)[C@@H](CC)C1` (some centres undefined), the inhibition is -0.6% in assay [1], -1.53% in assay [2] and -1.52% in assay [3].

Consider `Cc1cnc(CN(Cc2ccc(-c3ccc(CNCCc4ccc(S(C)(=O)=O)cc4)cn3)cc2)C(=O)c2ccc([N+](=O)[O-])c(C)c2)cn1`, for which the inhibition in assay [1] is 1.89%; in assay [2] it was 3.15%; in assay [3], 1.98%.

Take `CCNCc1cccc(-c2ccc3ccnc(N)c3c2)c1`: the inhibition in assay [1] turned out to be 4.49%; in assay [2] it was 3.12%; in assay [3], 4.03%.

As for `O=C1COC2(CN1C1CCN(Cc3ccc(O)c(Cl)c3)C1)c1ccccc1-c1ccccc12` (centres undefined), the inhibition in assay [1] was found to be 9.11%; in assay [2], 7.57%; in assay [3] it was 5.67%.

In the case of `COc1cc2nc(N3CCC(CNC(=O)c4ccc(-c5ccc(-c6noc(C)n6)cc5)cc4)CC3)nc(N)c2cc1OC`, the results for the inhibition in assay [1], in assay [2] and in assay [3] were 64.1%, 45.5% and 41.6%, respectively.

As to `COc1ccc2c(NN=Cc3ccccc3Cl)ccnc2c1`, the inhibition in assay [1] was found to be 3.65%; in assay [2], 4.27%; in assay [3], 4.32%.

`CC1(C)NC(N)=NC(=N)N1OCCOc1ccc2ccccc2c1`: the inhibition was 0.95% in assay [1], -0.86% in assay [2] and 1.3% in assay [3].

For the compound `CCC1CN2CCc3c([nH]c4ccc(OC)cc34)C2CC1CC1NCCc2cc(OC)c(OC)cc21` (centres undefined), the inhibition in assay [1] was found to be 3.04%; in assay [2], 3.2%; in assay [3], 4.05%.

As to `CC(C)CCN1CCC(Oc2ccc(NC(=O)c3ccco3)cc2Cl)CC1`, the figures for the inhibition in assay [1], in assay [2] and in assay [3] were 7.85%, 9.84% and 5.26%, respectively.

Turning to `FC(F)(F)c1ccc2[nH]c(-c3cccc(-c4cccc(CNCc5cnn(-c6ccccc6)n5)c4)c3)nc2c1`, the values for the inhibition in assay [1], in assay [2] and in assay [3] were 5.47%, 5.16% and 3.27%, respectively.

For the compound `O=C(Nc1ccc(-c2ccccc2)cc1)Nc1cccc(Cn2nc(Cl)c(N3CCNCC3)cc2=O)c1`, the values for the inhibition in assay [1], in assay [2] and in assay [3] were 0.77%, 2.24% and 4.62%, respectively.

As to `CC(=O)Oc1c(C2CCN(CCCCNC(=O)c3ccc(NC(=O)c4ccc(Cl)cc4)cc3)CC2)ccc2c1CCCC2`, the inhibition was found to be 4.86% in assay [1], 6.32% in assay [2] and 3.9% in assay [3].

In the case of `CCCc1cc(Cc2cnc(N)nc2N)cc(CCC)c1OCCCCC(=O)OC`, the inhibition was 3.01% in assay [1], 0.4% in assay [2] and 0.33% in assay [3].

As for `COc1ccc2ncc(F)c(CCN3CC[C@@H](CNCc4ccc5c(c4C)OCCO5)C3)c2n1`, the values for the inhibition in assay [1], in assay [2] and in assay [3] were 27.8%, 35.3% and 52.1%, respectively.

Consider `NCc1ccc(Nc2nccc(Nc3ccc(-c4ccccc4)cc3)n2)cc1`, for which the inhibition stood at 2.28% in assay [1], 4.91% in assay [2] and 0.24% in assay [3].

On to `CCC(Nc1noc(-c2c(-c3ccccc3)noc2C)n1)c1ccccc1` (centres undefined), for which the inhibition in assay [1] was -1.15%; in assay [2] it was 2.18%; in assay [3], 1.54%.

In the case of `C=C(NC(=O)c1cc(C)cc(C)c1)C(=O)OC`, the inhibition is 0.48% in assay [1], -0.44% in assay [2] and 0.67% in assay [3].

As for `c1ccc(CCNc2ccnc(Nc3ccc4cn[nH]c4c3)n2)cc1`, the figures for the inhibition in assay [1], in assay [2] and in assay [3] were 17.8%, 14.8% and 10%, respectively.

Consider `CCN(CC)/C(=N/C(=N)Nc1ccc(Cl)cc1)NCCCCCCCCN/C(=N\C(=N)Nc1ccc(Cl)cc1)N(CC)CC`, for which the inhibition in assay [1] is 0.33%; in assay [2], -0.74%; in assay [3], -0.07%.

In the case of `COc1ccc(OC(C)CNC(=O)c2cc([N+](=O)[O-])ccc2-c2ccc(OC)cc2)cc1` (centres undefined), the inhibition in assay [1] is 0.03%; in assay [2], -1.79%; in assay [3], -4.55%.

On to `O=C(Nc1cccc(CN2CCCN(Cc3ccc4c(c3)OCO4)CC2)c1)c1ccc2ccccc2c1`, for which the inhibition in assay [1] was 1.49%; in assay [2], 1.31%; in assay [3], -7.63%.

On to `Cc1ccc(NC(=O)c2ccc(-c3cc4cc(Cl)c(Cl)cc4[nH]3)cc2)cc1OCCN1CCCC1`, for which the values for the inhibition in assay [1], in assay [2] and in assay [3] were -0.06%, -0.67% and 0.15%, respectively.

On to `O=C(NC1CCN(CCN2CCC(c3ccccc3C(F)(F)F)CC2)CC1)c1ccc(-c2ccc(Cl)cc2)cc1`, for which the inhibition was determined as 9.46% in assay [1], 0.61% in assay [2] and 1.57% in assay [3].

Consider `O=C(Cc1ccc(F)cc1)NC1CCN(c2ccnc3cc(Cl)ccc23)C1` (centres undefined), for which the inhibition in assay [1] amounted to 0.69%; in assay [2] it was 1.78%; in assay [3], 2.41%.

`COc1ccc(-n2nc(C(=O)NCc3ccccc3OC)c3ccccc3c2=O)cc1`: the inhibition was 8.08% in assay [1], 6.04% in assay [2] and 2.98% in assay [3].

In the case of `CC(C)(C)N1CCC(N(Cc2ccc(-c3ccc(C(F)(F)F)cc3)cc2)C(=O)Cn2c(CCc3cccc(F)c3F)cc(=O)c3ccccc32)CC1`, the inhibition in assay [1] came to 1.29%; in assay [2], 0.14%; in assay [3], 1.02%.

Turning to `CC(C)(C)c1nn(-c2ccccc2)c2[nH]c(=O)c(CNCc3ccccc3)cc12`, the inhibition in assay [1] amounted to 2.76%; in assay [2], 2.02%; in assay [3], 3.75%.

Regarding `Cc1c(C(=O)C2CC2CN2CCC(N3CCCCC3)CC2)sc2ccccc12` (centres undefined), the figures for the inhibition in assay [1], in assay [2] and in assay [3] were 2.43%, -0.31% and 2.09%, respectively.

For the compound `C#CCCC(=O)Nc1cccc(-c2cccc(-c3nc4cc(C(F)(F)F)ccc4[nH]3)c2)c1`, the inhibition in assay [1] was -2.22%; in assay [2], 1.99%; in assay [3], 1.42%.

Consider `O=C(/C=C/c1ccc(Cl)c(Cl)c1)NCCCCCN1CCC(C(=O)Nc2cccc(Cl)c2)CC1`, for which the inhibition turned out to be 2.86% in assay [1], 1.97% in assay [2] and 2.09% in assay [3].

For `CCCN1CCN(Cc2ccc(-c3ccc(-c4nc5ccccc5[nH]4)s3)cc2)CC1`, the inhibition in assay [1] is -0.29%; in assay [2] it was 2.1%; in assay [3], 1.19%.

Turning to `Nc1ccc2c(N)c3ccccc3nc2c1`, the inhibition in assay [1] was 0.33%; in assay [2], 0.2%; in assay [3], -1.77%.

As to `O=C(Cc1cccc(Cl)c1)Nc1cccc(-c2c[nH]c3nc(Nc4cccc(OCc5ccccc5)c4)ncc23)c1`, the values for the inhibition in assay [1], in assay [2] and in assay [3] were 6.67%, 6.61% and 5.74%, respectively.

Regarding `CCNc1cc(C(=O)N[C@@H](Cc2ccccc2)[C@H](O)CNCCc2cccc(C(F)(F)F)c2)cc(N2CCCC2=O)c1`, the inhibition in assay [1] was 1.16%; in assay [2], 1.57%; in assay [3], -0.87%.

For `CCc1cn2c3c(cc(C(=O)N[C@@H](Cc4ccccc4)[C@H](O)CNC4CCCC4)cc13)N(C)S(=O)(=O)CC2`, the inhibition in assay [1] is 8.55%; in assay [2], 9.26%; in assay [3], 5.93%.
